Measured values reported in the supplement of paper PMC4466140.

Target: ScBbc1
Experiment: SPOT peptide array binding signal intensity (averaged, normalized) (arbitrary units (background-subtracted, floor 0; scale differs between SH3 domains)); higher = stronger binding of the SH3 domain to the peptide
Summary of the method: (§1)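 E. coli BL21(DE3) was used to express GST-fused SH3 domains from four yeast species, which were then purified on glutathione Sepharose. These were incubated at 10 μg/ml in TBS-based blocking buffer overnight at 4°C on cellulose membranes carrying synthetic 15-mer peptides, in which cysteines were replaced by serines. Binding signal is the replicate average of normalized, background-subtracted spot intensity, in arbitrary units that differ between domains.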

Row | Binder | SPOT peptide array binding signal intensity
1 | TTAPALPSLPPPPLL | 1

Target: ScBem1-D1
Experiment: as above
Summary of the method: as §1

Row | Binder | SPOT peptide array binding signal intensity
2 | TTAPALPSLPPPPLL | 2

Target: ScBzz1-D1
Experiment: as above
Summary of the method: as §1

Row | Binder | SPOT peptide array binding signal intensity
3 | TTAPALPSLPPPPLL | 190

Target: ScBzz1-D2
Experiment: as above
Summary of the method: as §1

Row | Binder | SPOT peptide array binding signal intensity
4 | TTAPALPSLPPPPLL | ≤ 0

Target: ScCyk3
Experiment: as above
Summary of the method: as §1

Row | Binder | SPOT peptide array binding signal intensity
5 | TTAPALPSLPPPPLL | ≤ 0

Target: ScFus1
Experiment: as above
Summary of the method: as §1

Row | Binder | SPOT peptide array binding signal intensity
6 | TTAPALPSLPPPPLL | ≤ 0

Target: ScHof1
Experiment: as above
Summary of the method: as §1

Row | Binder | SPOT peptide array binding signal intensity
7 | TTAPALPSLPPPPLL | 2250

Target: ScHse1
Experiment: as above
Summary of the method: as §1

Row | Binder | SPOT peptide array binding signal intensity
8 | TTAPALPSLPPPPLL | ≤ 0

Target: ScLsb1
Experiment: as above
Summary of the method: as §1

Row | Binder | SPOT peptide array binding signal intensity
9 | TTAPALPSLPPPPLL | ≤ 0

Target: ScLsb2
Experiment: as above
Summary of the method: as §1

Row | Binder | SPOT peptide array binding signal intensity
10 | TTAPALPSLPPPPLL | ≤ 0

Target: ScLsb3
Experiment: as above
Summary of the method: as §1

Row | Binder | SPOT peptide array binding signal intensity
11 | TTAPALPSLPPPPLL | ≤ 0

Target: ScLsb4
Experiment: as above
Summary of the method: as §1

Row | Binder | SPOT peptide array binding signal intensity
12 | TTAPALPSLPPPPLL | ≤ 0

Target: ScMyo3
Experiment: as above
Summary of the method: as §1

Row | Binder | SPOT peptide array binding signal intensity
13 | TTAPALPSLPPPPLL | 2800

Target: ScMyo5
Experiment: as above
Summary of the method: as §1

Row | Binder | SPOT peptide array binding signal intensity
14 | TTAPALPSLPPPPLL | 2300

Target: ScNbp2
Experiment: as above
Summary of the method: as §1

Row | Binder | SPOT peptide array binding signal intensity
15 | TTAPALPSLPPPPLL | ≤ 0

Target: ScPex13
Experiment: as above
Summary of the method: as §1

Row | Binder | SPOT peptide array binding signal intensity
16 | TTAPALPSLPPPPLL | 214

Target: ScRvs167
Experiment: as above
Summary of the method: as §1

Row | Binder | SPOT peptide array binding signal intensity
17 | TTAPALPSLPPPPLL | ≤ 0

Target: ScSho1
Experiment: as above
Summary of the method: as §1

Row | Binder | SPOT peptide array binding signal intensity
18 | TTAPALPSLPPPPLL | 42

Target: ScSla1-D1-D2
Experiment: as above
Summary of the method: as §1

Row | Binder | SPOT peptide array binding signal intensity
19 | TTAPALPSLPPPPLL | ≤ 0

Target: ScSla1-D3
Experiment: as above
Summary of the method: as §1

Row | Binder | SPOT peptide array binding signal intensity
20 | TTAPALPSLPPPPLL | 1.5

Target: SpAbp1-D1
Experiment: as above
Summary of the method: as §1

Row | Binder | SPOT peptide array binding signal intensity
21 | TTAPALPSLPPPPLL | ≤ 0

Target: SpBbc1
Experiment: as above
Summary of the method: as §1

Row | Binder | SPOT peptide array binding signal intensity
22 | TTAPALPSLPPPPLL | 7.5

Target: SpBzz1-D1
Experiment: as above
Summary of the method: as §1

Row | Binder | SPOT peptide array binding signal intensity
23 | TTAPALPSLPPPPLL | 124

Target: SpBzz1-D2
Experiment: as above
Summary of the method: as §1

Row | Binder | SPOT peptide array binding signal intensity
24 | TTAPALPSLPPPPLL | ≤ 0

Target: SpCyk3
Experiment: as above
Summary of the method: as §1

Row | Binder | SPOT peptide array binding signal intensity
25 | TTAPALPSLPPPPLL | 1

Target: SpHof1
Experiment: as above
Summary of the method: as §1

Row | Binder | SPOT peptide array binding signal intensity
26 | TTAPALPSLPPPPLL | ≤ 0

Target: SpHof1-2
Experiment: as above
Summary of the method: as §1

Row | Binder | SPOT peptide array binding signal intensity
27 | TTAPALPSLPPPPLL | 39.8

Target: SpHof1-3
Experiment: as above
Summary of the method: as §1

Row | Binder | SPOT peptide array binding signal intensity
28 | TTAPALPSLPPPPLL | ≤ 0

Target: SpHse1
Experiment: as above
Summary of the method: as §1

Row | Binder | SPOT peptide array binding signal intensity
29 | TTAPALPSLPPPPLL | ≤ 0

Target: SpLsb1
Experiment: as above
Summary of the method: as §1

Row | Binder | SPOT peptide array binding signal intensity
30 | TTAPALPSLPPPPLL | ≤ 0

Target: SpLsb4
Experiment: as above
Summary of the method: as §1

Row | Binder | SPOT peptide array binding signal intensity
31 | TTAPALPSLPPPPLL | ≤ 0

Target: SpMyo1
Experiment: as above
Summary of the method: as §1

Row | Binder | SPOT peptide array binding signal intensity
32 | TTAPALPSLPPPPLL | 1940

Target: SpNbp2
Experiment: as above
Summary of the method: as §1

Row | Binder | SPOT peptide array binding signal intensity
33 | TTAPALPSLPPPPLL | ≤ 0

Target: SpPex13
Experiment: as above
Summary of the method: as §1

Row | Binder | SPOT peptide array binding signal intensity
34 | TTAPALPSLPPPPLL | 11

Target: SpRvs167
Experiment: as above
Summary of the method: as §1

Row | Binder | SPOT peptide array binding signal intensity
35 | TTAPALPSLPPPPLL | ≤ 0

Target: SpSla1-D1-D2
Experiment: as above
Summary of the method: as §1

Row | Binder | SPOT peptide array binding signal intensity
36 | TTAPALPSLPPPPLL | 4

Target: SpSla1-D3
Experiment: as above
Summary of the method: as §1

Row | Binder | SPOT peptide array binding signal intensity
37 | TTAPALPSLPPPPLL | 2
